We go through 104 compounds from PubChem BioAssay AID588342 (National Center for Advancing Translational Sciences (NCATS), 2011).

In all, about 360,000 compounds went through this assay and about 25,000 (6.9%) were called active. Entries that show only a call come without a potency. Inconclusive results (about 9%) are left out. The sample holds actives, similar compounds and a random draw of the others, so the mix is not that of the screen. Calls follow the shape of the dose curve; as a rule, active = well fitted inhibition curve with a large enough effect; inconclusive = small, poorly fitted or top-dose-only effect; inactive = flat fitted curve, though single readings scatter.
Potency is read from the fitted curve at half-maximal effect.

Luciferin 4-monooxygenase (Photinus pyralis), sequence (P08659 whole entry, looked up): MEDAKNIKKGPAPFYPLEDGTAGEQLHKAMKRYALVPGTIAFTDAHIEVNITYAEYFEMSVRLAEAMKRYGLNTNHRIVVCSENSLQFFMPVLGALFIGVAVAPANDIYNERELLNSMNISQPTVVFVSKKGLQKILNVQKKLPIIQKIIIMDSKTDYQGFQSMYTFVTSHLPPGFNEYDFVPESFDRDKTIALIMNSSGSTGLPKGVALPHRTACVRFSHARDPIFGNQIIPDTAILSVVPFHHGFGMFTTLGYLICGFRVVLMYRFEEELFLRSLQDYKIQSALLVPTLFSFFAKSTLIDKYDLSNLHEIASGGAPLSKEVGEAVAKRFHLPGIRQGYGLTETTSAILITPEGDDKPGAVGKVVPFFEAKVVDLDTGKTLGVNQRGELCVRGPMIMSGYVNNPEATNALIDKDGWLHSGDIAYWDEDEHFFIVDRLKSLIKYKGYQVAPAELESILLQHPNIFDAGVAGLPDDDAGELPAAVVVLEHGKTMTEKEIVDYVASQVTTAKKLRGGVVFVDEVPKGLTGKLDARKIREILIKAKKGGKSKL

The target of the test is Luciferin 4-monooxygenase (Photinus pyralis) (UniProt P08659). In words: qHTS profiling assay for firefly luciferase inhibitor/activator using purifed enzyme and Km concentrations of substrates (counterscreen for miR-21 project). Also: nearly all actives have a fitted effect of over 55% in size. Particulars: purified FLuc, luminescence inhibition; series mostly up to 57.5 µM. In a few lines:
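Purified P. pyralis luciferase (10nM final) with 10uM D-luciferin and 10uM ATP (Km levels) in 50mM Tris acetate pH 7.5, 10mM Mg acetate, 0.01% Tween-20, 0.05% BSA; qHTS 6-point titration, ~60 µM downward; luminescence read.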
`COc1ccccc1C(=O)Oc1ccc(N2C(=O)CCC2=O)cc1`: the Potency entry was “inactive”.

`O=C(CSc1ncnc2scc(-c3ccccc3)c12)NCc1ccc2c(c1)OCO2`: the Potency result is “inactive”.

As for `CC(C)c1nc2cc(C(=O)NC(C)c3cnn(C)c3)ccc2o1` (centres undefined), the Potency result is “inactive”.

As to `COc1ccc(NC(=O)C2CCC(CNS(=O)(=O)c3csc(C(N)=O)c3)CC2)cc1OC` (centres undefined), the Potency result is “inactive”.

Consider `O=C(OCCN1C(=O)c2ccccc2C1=O)Oc1ccccc1`, for which the Potency result was “inactive”.

In the case of `Cc1cc(OCC(=O)N(C)c2c(N)n(Cc3ccccc3)c(=O)[nH]c2=O)c(C(C)C)cc1Cl`, the Potency entry is “inactive”.

`COc1ccc(C(=O)NC(=S)NNC(=O)c2c(-c3ccccc3)noc2C)cc1`: the Potency entry is “inactive”.

Regarding `COc1cccc(N2C(=O)C3CCCN3C2c2ccc(F)cc2)c1` (centres undefined), the Potency result was “inactive”.

For `CCOC(=O)c1cn[nH]c1NC(=S)Nc1ccccc1`, the Potency was 2.13 µM (active).

`COc1cc(C(=O)NN(CCC#N)C2=NS(=O)(=O)c3ccccc32)cc(OC)c1OC`: the Potency entry was “inactive”.

`CN(C(=O)CCn1c(=S)oc2ccccc21)C1CCCCC1`: the Potency result was “inactive”.

In the case of `COc1ccc(NC(=O)CN(C)C(=O)c2ccc(COc3ccccc3)o2)cc1`, the Potency entry was “inactive”.

With `COc1ccc(N2C(=O)CS(=O)(=O)C23C(=O)N(Cc2ccc(C)cc2)c2ccccc23)cc1Cl` (centres undefined), the Potency entry was “inactive”.

Take `Cc1ccc(-c2nc(C#N)c(NCCCn3ccnc3)o2)cc1`: the Potency was 21.3 µM (active).

In the case of `Cc1c(C(=O)N(C)C)sc2c1c(=O)n(-c1ccc(F)cc1)c(=O)n2CC(=O)N(C)c1ccccc1`, the Potency result was “inactive”.

Regarding `CCOc1ccc(NC(=O)CN(C)C(=O)CCSc2ccc(F)cc2)cc1OCC`, the Potency entry is “inactive”.

As to `O=C(Nc1ccc2c(c1)OCCO2)C1CCCC1`, the Potency was 9.53 µM (active).

In the case of `C/C(=N\Nc1nc(N2CCOCC2)nc(N2CCOCC2)n1)c1ccc([N+](=O)[O-])cc1`, the Potency entry is “inactive”.

Consider `CCCCc1ccc(NC(=S)N2CCCC(CO)C2)cc1` (centres undefined), for which the Potency is 2.69 µM (active).

On to `COC(=O)CNS(=O)(=O)c1ccc(Cc2ccc(S(=O)(=O)NCC(=O)OC)cc2)cc1`, for which the Potency was 3.79 µM (active).

Take `CCN(CC)c1cc(NC2CCCCC2)c2c3c(onc13)-c1ccccc1C2=O`: the Potency entry is “inactive”.

Take `Cc1ccccc1CSc1nc2c([nH]c3ccccc32)c(=O)n1C`: the Potency result was “inactive”.

As for `COc1cc(NC(=O)CCn2nc(C)cc2C)cc(OC)c1OC`, the Potency result was “inactive”.

On to `CC(O)c1ccc(OCCN(C)c2ccccn2)cc1` (centres undefined), for which the Potency is 15.1 µM (active).

On to `O=C(Nc1ccc(Cl)cc1)Nc1nnc(/C=C/c2ccccc2)s1`, for which the Potency result is “inactive”.

As for `O=S1(=O)C=C(SCCN2CCCC2)c2ccccc21`, the Potency entry was “inactive”.

With `COc1ccccc1-c1cc2nc(C)c(CCC(=O)O)c(C)n2n1`, the Potency is 15.1 µM (active).

Take `CSc1c(SCc2ccccc2)cnn(Cc2ccccc2)c1=O`: the Potency result is “inactive”.

With `CCc1ccc(NC(=O)CSc2nc3c([nH]c4ccccc43)c(=O)n2-c2cccc(OC)c2)cc1`, the Potency entry is “inactive”.

As to `COc1cccc(-c2cc(C(=O)Nc3ccc(C)cc3)[nH]n2)c1`, the Potency entry is “inactive”.

`O=S(=O)(NC1CC1)c1ccc(Cl)cc1`: the Potency entry was “inactive”.

Take `NC(=O)NCCCC(=O)O`: the Potency entry is “inactive”.

On to `Oc1ccc(-n2nnnc2SCc2c(F)cccc2Cl)cc1`, for which the Potency entry is “inactive”.

For `Cc1cc(=O)[nH]c(N/N=C/c2ccc3c(c2)OCCO3)n1`, the Potency was 10.7 µM (active).

For `CCOc1cccc(-c2nn3c(-c4ccccn4)nnc3s2)c1`, the Potency result is “inactive”.

`Cc1cccc(NC(=S)Nc2ccc(Cl)c(Cl)c2)c1`: the Potency result was “inactive”.

`CCOc1ccc(N2CC(c3nc4ccccc4n3CCOc3ccc(OC)cc3)CC2=O)cc1` (centres undefined): the Potency result was “inactive”.

For `CN(C)S(=O)(=O)N1CCC(Oc2cccc(C(=O)NCCCC3CCCC3)c2)CC1`, the Potency is 16.9 µM (active).

As for `Cc1ccc(NC(=O)c2cccnc2C(=O)Nc2ccc(C)cc2)cc1`, the Potency result was “inactive”.

As to `COC(=O)c1cc(Oc2ccc(S(=O)(=O)N3CCOCC3)cc2[N+](=O)[O-])cc(C(=O)OC)c1`, the Potency result is “inactive”.

`COc1ccc(C(C)(C)C)cc1NC(=O)CCN1C(=O)C2CCCCC2C1=O` (centres undefined): the Potency result is “inactive”.

As to `Cc1csc(NC(=O)Nc2ccccc2[N+](=O)[O-])n1`, the Potency is 4.78 µM (active).

Take `CCn1c2ccccc2c2cc(NC(=O)Nc3ccc([N+](=O)[O-])cc3C)ccc21`: the Potency result is “inactive”.

Turning to `O=C(CSc1nc2ccccc2o1)N/N=C/c1ccccc1C(=O)O`, the Potency result is “inactive”.

In the case of `O=C(COC(=O)c1ccncc1)c1ccccc1`, the Potency is 23.9 µM (active).

On to `CCOC(=O)C1(CCOC)CCN(Cc2cc3ccccc3s2)CC1`, for which the Potency result is “inactive”.

For the compound `COC(=O)c1cc2c(N)c(C(=O)c3ccc(Cl)cc3)sc2nc1C(OC)OC`, the Potency result is “inactive”.

On to `CCSc1nsc(NC(=O)Nc2cccc(C(C)=O)c2)n1`, for which the Potency was 19 µM (active).

In the case of `Cc1csc(NC(=O)C2CCN(S(=O)(=O)c3ccccc3)CC2)n1`, the Potency entry was “inactive”.

As for `Cc1ccccc1NC(=O)c1cc(S(=O)(=O)Nc2cccc(C(=O)O)c2)ccc1Cl`, the Potency entry was “inactive”.

Take `O=C(NCCC1=CCCCC1)c1ccc(-n2cncn2)cc1`: the Potency was 15.1 µM (active).

On to `CN(CC(=O)Nc1ccc(F)c(F)c1F)C(=O)C1CC(=O)N(C2CCCC2)C1` (centres undefined), for which the Potency result was “inactive”.

On to `O=C(N/N=C/c1ccco1)c1ccc(NC(=O)C2CC2)cc1`, for which the Potency result is “inactive”.

In the case of `O=C(CSc1oc(-c2ccco2)nc1S(=O)(=O)c1ccccc1)c1ccc(Cl)cc1`, the Potency entry was “inactive”.

In the case of `COc1cc(OC)cc(C(=O)Nc2ccc(S(=O)(=O)Nc3cc(C)on3)cc2)c1`, the Potency entry was “inactive”.

Consider `O=C(Cc1ccccc1)Nc1cccc(C(=O)N/N=C/c2ccco2)c1`, for which the Potency entry was “inactive”.

Take `Cc1ccc(SCCC(=O)NC(C(C)C)C(C)C)cc1`: the Potency result was “inactive”.

`O=C(Nc1ccccc1)Nc1nnc(COc2ccccc2F)s1`: the Potency entry is “inactive”.

In the case of `Cc1c(Cl)cccc1NC(=O)NCCCN1CCCC1=O`, the Potency result was “inactive”.

As to `Cn1cncc1COC(=O)c1ccc(Cl)cc1`, the Potency result is “inactive”.

Turning to `COc1cccc(/C=N\NC(=O)C2=NNC(=O)C2C)c1O` (centres undefined), the Potency was 6.01 µM (active).

In the case of `CCOc1ccccc1NC(=O)Cn1nnc(C(=O)Nc2ccc(C)c(C)c2)c1N`, the Potency entry is “inactive”.

With `Cc1noc(NS(=O)(=O)c2ccc(NC(=O)c3oc4ccc(F)cc4c3C)cc2)c1C`, the Potency was 15.1 µM (active).

For `Cc1ccc(Cl)cc1N1CCN(C(=O)C2CCC(CNS(=O)(=O)c3cccs3)CC2)CC1` (centres undefined), the Potency entry is “inactive”.

In the case of `COc1ccc(C(=O)NC2=NCCS2)c(OC)c1`, the Potency is 6.01 µM (active).

Consider `O=C(Nc1ccc(Br)c2cccnc12)c1ccc(Cn2cc([N+](=O)[O-])cn2)o1`, for which the Potency result was “inactive”.

Turning to `Cc1nc(-c2ccc(F)cc2)c(CC(=O)N(C)CC(=O)Nc2c(C)cccc2C)s1`, the Potency result was “inactive”.

For `COc1ccc(-c2nn3c(-c4ccc(OC)cc4)nnc3c3ccccc23)cc1`, the Potency result was “inactive”.

Turning to `COCCNS(=O)(=O)c1cc(-c2nn3c(C)nnc3c3ccccc23)ccc1C`, the Potency result was “inactive”.

Turning to `O=C(c1ccc(Cn2cc([N+](=O)[O-])cn2)o1)N1CCCC1`, the Potency entry was “inactive”.

Consider `O=C(CCn1c(=O)c2ccccc2n(Cc2ccc(Cl)cc2)c1=O)NCc1ccc2c(c1)OCO2`, for which the Potency entry was “inactive”.

Take `COc1ccc(C(=O)CSc2c(C(C)C)cnc3c2c(=O)n(C)c(=O)n3C)cc1`: the Potency entry was “inactive”.

On to `O=C(COC(=O)c1ccc(O)cc1O)NNC(=O)c1cccs1`, for which the Potency entry was “inactive”.

Take `CCOC(=O)c1cnc(SCC(=O)NCc2ccco2)nc1N`: the Potency entry was “inactive”.

As for `COc1ccc(-c2cc(C(F)(F)F)n3nc(-c4ccccc4)cc3n2)cc1OC`, the Potency entry is “inactive”.

`COc1ccccc1C(=O)NC(=S)Nc1ccccc1N1CCCCC1`: the Potency entry was “inactive”.

On to `COc1ccc(C)cc1NC(=O)Nc1ccccc1SC`, for which the Potency result is “inactive”.

As for `CCOc1ccc(NC(=O)C(CC(C)C)N2Cc3ccccc3C2=O)cc1` (centres undefined), the Potency entry is “inactive”.

In the case of `Cc1c(/C=N\NC(=O)c2cc3ccccc3o2)c2ccccc2n1C`, the Potency was 9.53 µM (active).

In the case of `Cc1nn(-c2ccccc2)c(C)c1NC(=O)CCl`, the Potency result is “inactive”.

As to `COc1ccc(C(=O)/C=C/c2cccnc2)c(OC)c1`, the Potency is 19 µM (active).

As to `COc1ccc(N(CC(=O)NCCc2ccc(Cl)cc2)S(=O)(=O)c2c(C)nn(C)c2C)cc1`, the Potency result was “inactive”.

As for `O=C(O)C1CCCN1S(=O)(=O)c1ccc(Br)cc1` (centres undefined), the Potency result was “inactive”.

Consider `COc1cc(C(=O)NNC(=O)CN2C(=O)NC3(CCCC3)C2=O)cc(OC)c1OC`, for which the Potency result was “inactive”.

As for `O=C(OCC#CCSc1nnc(-c2ccncc2)o1)c1sc2ccccc2c1Cl`, the Potency result was “inactive”.

Turning to `COC(=O)c1cc(NC(=O)c2nn(C)c(=O)c3ccccc23)cc(C(=O)OC)c1`, the Potency entry was “inactive”.

Consider `COc1ccccc1CNC(=O)C(=O)NCC(c1ccco1)S(=O)(=O)c1ccc(F)cc1` (centres undefined), for which the Potency result is “inactive”.

With `O=C(c1cc(-c2ccc(O)cc2)on1)N1CCCc2ccccc21`, the Potency was 16.9 µM (active).

For `Cc1c(CCOC(=O)CC23CC4CC(CC(C)(C4)C2)C3)sc[n+]1Cc1ccc([N+](=O)[O-])cc1`, the Potency result is “inactive”.

As for `COc1ccc(C(=O)N2CCN(c3ncccn3)CC2)cc1S(=O)(=O)N1CCOCC1`, the Potency entry is “inactive”.

As to `CCCCN=C1C([N+](=O)[O-])=CC=C2C1=NC1(CCCCC1)N2O`, the Potency entry is “inactive”.

For the compound `Cc1cccc(-n2c(C)cc(/C=N\NC(=O)c3cccs3)c2C)c1`, the Potency was 1.2 µM (active).

`CC(=O)c1cccc(NC(=S)N2CCCC2)c1`: the Potency entry is “inactive”.

On to `COc1ccccc1OCC(=O)OCc1cc(-c2ccco2)on1`, for which the Potency result was “inactive”.

Turning to `O=S(=O)(c1ccc(Sc2nnc3ccccn23)nc1)N1CCOCC1`, the Potency result is “inactive”.

On to `CCC(=O)Nc1nc(OC)cc(OC)n1`, for which the Potency result was “inactive”.

`N#Cc1c(-c2ccccc2)cc(-c2ccccc2)nc1SCC(=O)O`: the Potency entry is “inactive”.

Consider `O=C(O)CCn1c(Cc2ccccc2)nc2ccccc21`, for which the Potency entry is “inactive”.

For the compound `Cc1[nH]c2ccccc2c1C(=O)C(C)Sc1nnc(C2CC2)o1` (centres undefined), the Potency result was “inactive”.

For `CC(=O)NC(c1cccs1)c1cc(Br)c2cccnc2c1O` (centres undefined), the Potency result was “inactive”.

In the case of `COc1ccc(OCc2cc(C(=O)N3CCCC3)no2)c2ccccc12`, the Potency was 9.53 µM (active).

In the case of `Cc1cc(N2CCOCC2)nc(-c2ccc(Br)cc2)n1`, the Potency result was “inactive”.

Turning to `CCN(CC)CCCSc1nc2ccccc2s1`, the Potency result is “inactive”.

`O=C(NCc1ccco1)C1CCCN1S(=O)(=O)c1ccccc1C(F)(F)F` (centres undefined): the Potency result was “inactive”.
